Screening results: PubChem BioAssay, several laboratories
Hits are enriched below; roughly 3.5% of the tested compounds scored in any of these assays.
DNMT1 inh – DNMT1 (human) enzyme inhibition. P26358. DNMT1 molecular beacon, Hinp1I cleavage, fluorescence. inhibition (reported as % activation of signal), % at 10 µM. 360,000 tested, 0.83% active; in the data active means inhibition above about 50%
Target sequence (P26358 504-1616 limits assumed): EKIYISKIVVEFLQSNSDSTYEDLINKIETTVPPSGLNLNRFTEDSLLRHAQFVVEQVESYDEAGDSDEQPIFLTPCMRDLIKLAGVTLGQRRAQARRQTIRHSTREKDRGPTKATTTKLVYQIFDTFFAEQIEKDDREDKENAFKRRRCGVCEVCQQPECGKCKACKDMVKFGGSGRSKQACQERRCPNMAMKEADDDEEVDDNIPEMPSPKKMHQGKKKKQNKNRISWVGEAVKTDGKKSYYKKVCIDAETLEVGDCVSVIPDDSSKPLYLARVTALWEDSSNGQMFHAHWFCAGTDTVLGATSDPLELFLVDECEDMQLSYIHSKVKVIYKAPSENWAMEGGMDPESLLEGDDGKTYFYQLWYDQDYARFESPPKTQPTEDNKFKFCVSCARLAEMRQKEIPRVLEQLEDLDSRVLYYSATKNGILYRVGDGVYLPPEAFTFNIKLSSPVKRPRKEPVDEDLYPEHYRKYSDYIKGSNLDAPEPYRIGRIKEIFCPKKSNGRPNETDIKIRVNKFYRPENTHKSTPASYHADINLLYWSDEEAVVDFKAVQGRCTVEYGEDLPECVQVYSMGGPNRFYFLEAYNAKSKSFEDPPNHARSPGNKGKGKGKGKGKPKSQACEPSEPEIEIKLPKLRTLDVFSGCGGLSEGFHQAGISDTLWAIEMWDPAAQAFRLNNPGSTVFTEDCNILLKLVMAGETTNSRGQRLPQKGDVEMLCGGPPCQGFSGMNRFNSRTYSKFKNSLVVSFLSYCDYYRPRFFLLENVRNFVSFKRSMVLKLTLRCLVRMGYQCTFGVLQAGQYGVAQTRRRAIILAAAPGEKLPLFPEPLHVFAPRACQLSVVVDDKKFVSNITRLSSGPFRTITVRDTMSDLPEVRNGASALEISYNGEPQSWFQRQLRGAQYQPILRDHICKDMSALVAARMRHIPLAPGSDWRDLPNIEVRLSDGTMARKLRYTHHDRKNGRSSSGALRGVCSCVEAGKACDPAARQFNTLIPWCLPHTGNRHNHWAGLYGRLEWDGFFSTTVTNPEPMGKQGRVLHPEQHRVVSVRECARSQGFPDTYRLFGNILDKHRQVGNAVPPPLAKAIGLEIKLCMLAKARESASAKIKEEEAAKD
LEDGF integ inh – blocks HIV-1 LEDGF/p75-dependent DNA integration. TR-FRET IN-LEDGF/p75 DNA integration, Eu/Cy5. inhibition, % at 3.7 µM. 370,000 tested, 0.64% active. AID 743269;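 active means inhibition above the screen-wide mean plus 3 SD, cut at about 13% in these data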;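 further: signal is the Cy5 over europium emission ratio at 671 and 618 nm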
PG9 Ab binder – small molecules binding HIV-1 gp120 antibody PG9 | TR-FRET gp120-PG9 antibody binding | inhibition, % at 6.7 µM | 360,000 tested, 0.43% active | AID 624416; in the data active means inhibition above about 8.5%
rCAG RNA binder – molecules binding r(CAG) RNA repeats; r(CAG) RNA repeat, TO-PRO-1 dye displacement fluorescence; inhibition, % at 3 µM; 370,000 tested, 1.3% active; AID 651821;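 active means inhibition above the plate cutoff, the mean of all test compounds on that plate plus 3 SD, cut at about 35% in these data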;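 further: higher means more dye released from RNA so lower well fluorescence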
UHRF1 MBD2 ctr – human UHRF1 methylated DNA binding inhibitors | inhibition, % at 4.4 µM | Q96T88 | UHRF1 binding to methylated oligo, TR-FRET | 370,000 tested, 0.75% active | AID 687016; in the data active means inhibition above about 21%;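 further: UHRF1 SRA domain binding a hemimethylated CpG hairpin DNA probe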
MBD2 DNA inh – MBD2-methylated oligo binding inhibition; Q9UBB5; TR-FRET, MBD2 binding to methylated oligonucleotide; inhibition, % at 4.4 µM; 370,000 tested, 0.31% active; AID 686964; in the data active means inhibition above about 13%
rCAG bind conf – r(CAG) RNA repeat binding, confirmation; AID 652065; inhibition, % at 3 µM; TO-PRO-1 dye displacement fluorescence; shares compounds with rCAG RNA binder; 4,300 tested, 70% active;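 active means inhibition above a per-plate cutoff, the mean inhibition of sample wells plus 3 SD, cut at about 35% in these data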;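 further: loss of TO-PRO-1 fluorescence as compound displaces dye from 1x1 AA loop RNA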
dCAG dye counter – counter-screen for rCAG RNA binders: DNA CAG dye complex inhibitors | inhibition, % at 3 µM | shares compounds with rCAG RNA binder | 4,300 tested, 94% active | d(CAG) DNA oligo TO-PRO-1 dye displacement, fluorescence | AID 652068;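 active means inhibition above its plate's cutoff, the mean test-well inhibition plus 3 SD, cut at about 4.8% in these data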;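 further: hits displace the dye from DNA and so lower well fluorescence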
Of the large screens only hits and unclear results are named; the others gave an inactive call (follow-up assays come after a bar, where shown).

COc1ccc(/C=N/NC(=O)CCN2CCN(c3ccccc3)CC2)c(OC)c1OC	none
CC[C@H](C(=O)Nc1ccccc1N1CCCC1)c1ccccc1	none (no result: DNMT1 inh, PG9 Ab binder)
CCOC(=O)c1c(NC(=O)C2C3C=CC(C3)C2C(=O)O)sc2c1CCC(CC)C2 (stereo unspecified)	rCAG RNA binder 38.3 | rCAG bind conf 64.1 | dCAG dye counter 23.6
N#CCC[C@H]1CC[C@]2(CCCN(C(=O)c3ccccc3)C2)O1	none (no result: DNMT1 inh, PG9 Ab binder)
CC1(C)Cc2nc3[nH]c(=S)n(-c4ccccc4)c(=O)c3cc2CO1	none
COc1ccc2c(c1)c1ccc3c(c1n2C)C(=O)C=CC3=O	rCAG RNA binder 54 | rCAG bind conf inactive | dCAG dye counter 8.3
O=C(NN=Cc1ccc(O)cc1O)c1ccccc1NS(=O)(=O)c1cccs1	rCAG RNA binder 43 | rCAG bind conf 41 | dCAG dye counter 14
CC(=O)c1sc(NC(=O)CCNC(=O)c2ccco2)nc1-c1ccccc1	none
COc1ccc(CNS(=O)(=O)CC2NCCc3ccccc32)cc1 (stereo unspecified)	none (no result: DNMT1 inh, PG9 Ab binder)
FC(F)(F)c1ccc(/C=N/n2c(COc3ccccc3)n[nH]c2=S)cc1	rCAG RNA binder 51 | rCAG bind conf 37 | dCAG dye counter 8.5
CCn1nc(NS(=O)(=O)c2ccc(NC(C)=O)cc2)c2cc3cccc(C)c3nc21	rCAG RNA binder 39 | rCAG bind conf inactive | dCAG dye counter inactive
CCCn1nc(NS(=O)(=O)c2cccc3nonc23)c2cc3cccc(C)c3nc21	rCAG RNA binder 85 | rCAG bind conf 78 | dCAG dye counter 41
O=C(Nc1ccccc1C(=O)O)c1cc(S(=O)(=O)Nc2ccccc2)ccc1Cl	rCAG RNA binder 46.1 | rCAG bind conf 35.3 | dCAG dye counter 7.3
Cc1nc2sc(C(c3ccco3)N3CCN(C(c4ccccc4)c4ccccc4)CC3)c(O)n2n1 (stereo unspecified)	none
CCCCOc1ccc(C(=O)Oc2cc(C)[nH]c(=O)c2[N+](=O)[O-])cc1	none
COCCCn1c(=O)/c(=C\c2cccc(OC)c2OC)s/c1=C(/C#N)C(=O)Nc1ccc(C(=O)O)cc1	rCAG RNA binder 52 | rCAG bind conf 73 | dCAG dye counter 34
CCn1c2ccccc2c2cc(NC(=O)c3ccccc3-c3ccccc3C(=O)O)ccc21	rCAG RNA binder 75 | rCAG bind conf 65 | dCAG dye counter 26
Cc1ccc(-c2nn(-c3ccccc3)cc2C(=O)Nc2ccc(C(=O)O)cc2)cc1	rCAG RNA binder 44 | rCAG bind conf 37 | dCAG dye counter 8.2
CCCCCOc1ccc(C2C(C(=O)c3ccc(C)o3)=C(O)C(=O)N2c2cc(C)on2)cc1 (stereo unspecified)	rCAG RNA binder 36.2 | rCAG bind conf 49.5 | dCAG dye counter 15.2
COc1ccc(CCNCCC(=O)Nc2c(C)cc(C)cc2C)cc1OC	none
Cc1noc(C)c1-c1ccc(C(=O)Nc2cccc(C(F)(F)F)c2)c2occc12	none
COc1ccc(CCN(Cc2cccs2)S(=O)(=O)c2ccc(C(=O)O)cc2)cc1OC	rCAG RNA binder 36 | rCAG bind conf 37 | dCAG dye counter 5.5
O=C(O)c1ccc(Cl)c(S(=O)(=O)N(Cc2ccccc2)c2ccccc2)c1	rCAG RNA binder 38 | rCAG bind conf 39 | dCAG dye counter 9.6
O=C1Nc2ccccc2C1Cc1ccccn1 (stereo unspecified)	none
Cc1cc(NS(=O)(=O)c2ccc(NC(=O)/C=C/c3c(F)cccc3Cl)cc2)no1	rCAG RNA binder 62.9 | rCAG bind conf 50.5 | dCAG dye counter 18.8
O=C1C(C=Nc2ccccc2O)=C(O)c2ccccc21	none
CCCCn1c(SCC(=O)NCc2ccco2)nc2ccc(N3CCOCC3)cc2c1=O	none
